Assay results: PubChem BioAssay

Assay: binders of probe aFSTL3 on microarray, primary screen, stem cell growth factor project, biochemical, small-molecule microarray, fluorescence 635/667 (AID 1064);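 note: measures binding of the biotinylated anti-FSTL3 antibody to printed compounds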
Details: higher = more signal

Compared with `CC(C)C(=C=CC[C@@H](O)c1ccccc1OCCO)C[C@@H](O)c1cc(Cl)cc(Cl)c1O`, `COCCOC(=O)N1C(=O)[C@@]2(c3cc(C#CC4(O)CCCCCC4)ccc31)[C@H](c1ccc(OCCO)cc1)N1[C@H](c3ccccc3)[C@H](c3ccccc3)OC(=O)[C@H]1[C@@H]2C(N)=O` is higher in composite z-score: -0.667 for the first, -0.392 for the second.

Compared with `COc1ccc(C#Cc2ccc3c(c2)[C@]2(C(=O)N3)[C@H](C(=O)Nc3nc4ccccc4s3)[C@H]3C(=O)O[C@H](c4ccccc4)[C@H](c4ccccc4)N3[C@@H]2c2ccc(OCCO)cc2)cc1`, `COc1ccc(CCNC(=O)[C@@]2(C)c3ccccc3C(=O)N(Cc3cc(C(F)(F)F)cc(C(F)(F)F)c3)[C@H]2c2ccc(CO)cc2)cc1` is higher in composite z-score: -0.113 for the first, 1.42 for the second.

Going from `CC(=O)n1cc(C(O)C2C=CC3C(=O)N(c4ccccc4)C(=O)C3N2Nc2ccccc2F)c2ccccc21` (stereo unspecified) to `COc1cc2c(cc1O)C(c1ccc(CN3CCCC3)cc1)N(Cc1ccc([N+](=O)[O-])o1)CC2` (stereo unspecified), the composite z-score falls from -0.146 to -0.649.

Assay: binders from COS7 lysate, DM2A8 probe, primary screen, torsin A project, cell lysate, small-molecule microarray, fluorescence 635/667 (AID 1065)
Details: higher = more signal, COS7 lysate expressing mutant human TOR1A

First: O=C1C2C=CC(C(O)c3ccc([N+](=O)[O-])cc3)N(Nc3ccccc3)C2C(=O)N1c1ccccc1 (stereo unspecified)
Second: O=C1C2C=CC(C(O)c3cccs3)N(Nc3ccccc3)C2C(=O)N1c1ccccc1 (stereo unspecified)
The composite z-score of the first is higher: 0.0467 for the first, -0.0855 for the second.

First: CC(=O)NCCCC[C@@H]1NC(=O)[C@H]2C[C@@H](C(=O)NCCCCCC[N+](C)(C)C)[C@@H](c3ccc(O)cc3)N2C1=O
Second: CN(C)CCCC[C@@H]1NC(=O)[C@@H]2C[C@H](C(=O)NCCCCCCNC(=O)CS)[C@H](c3cccc(OCCO)c3)N2C1=O
The composite z-score of the first is higher: 0.808 for the first, 0.353 for the second.

Compared with `CCCC[C@H]1OB(O)C[C@H]2C1=C(COC)C[C@H]1C(=O)C=CC(=O)[C@H]12`, `CN(C)CCCC[C@@H]1NC(=O)[C@H]2C[C@@H](C(=O)NCc3ccc(F)cc3)[C@@H](c3ccc(O)cc3)N2C1=O` is higher in composite z-score: 0.007 for the first, 0.412 for the second.

Compared with `C[C@@H](OCc1ccccc1)C1NC(=O)[C@@]23C(=O)N[C@@H](Cc4ccccc4)C2[C@H](C)[C@@]2(C)O[C@H]2C3/C=C/C/C=C\CNC(=O)[C@H](Cc2ccccc2)NC1=O` (stereo partly specified), `O=C1N(CCS(=O)(=O)c2ccccc2)c2ccccc2[C@@H]2OC(c3ccc(OCCCO)cc3)=N[C@]12CCS(=O)(=O)c1ccccc1` is higher in composite z-score: -0.0147 for the first, 0.145 for the second.

First: C=CCC(OC(C)=O)[C@@H]1[C@@H](N(Cc2ccc(-c3cccc(C(F)(F)F)c3)o2)C(=O)c2cccc3ccccc23)c2cc(OCCCO)ccc2N1C(=O)c1ccc2ccccc2c1 (stereo partly specified)
Second: C=CCC(OC(C)=O)[C@@H]1[C@@H](N(Cc2cccc3ccccc23)C(=O)c2cccc3ccccc23)c2cc(OCCCO)ccc2N1C(=O)Cc1ccc2ccccc2c1 (stereo partly specified)
The composite z-score of the first is higher: -0.132 for the first, -0.391 for the second.

Going from `COCCn1c(C(=O)N2CCCC2)cc2c1C[C@H]1CN(C(=O)c3ccccc3)[C@@](Cc3ccccc3)(C(=O)OC)[C@@H]21` to `COC(=O)[C@@]1(Cc2ccc(OC)cc2)[C@H]2c3cc(C(=O)N4CCCC4)n(CCc4ccc(OC)c(Br)c4)c3C[C@H]2CN1C(=O)c1ccccc1`, the composite z-score falls from 1.16 to -0.116.

Compared with `C=CC[C@@]12N=C(c3ccc(OCCCO)cc3)O[C@@H]1c1ccccc1N(Cc1ccccc1)C2=O`, `[N-]=[N+]=Nc1ccccc1[C@@H]1OC(c2ccc(OCCCO)cc2)=N[C@]1(Cc1ccccc1)C(N)=O` is lower in composite z-score: 1.43 for the first, -0.334 for the second.

Going from `C[C@]1(C(=O)NCC(F)(F)F)c2ccccc2C(=O)N(Cc2ccc(OC(F)(F)F)cc2)[C@H]1c1ccc(CO)cc1` to `COc1ccc(CCNC(=O)[C@@]2(C)c3ccccc3C(=O)N(Cc3cc(C(F)(F)F)cc(C(F)(F)F)c3)[C@H]2c2ccc(CO)cc2)cc1`, the composite z-score rises from 0.67 to 1.35.

Going from `C=CC[C@]1(C(=O)N(C)C)COC(c2ccc(OCCCO)cc2)=N1` to `[N-]=[N+]=NCc1ccccc1C[C@]1(C(=O)O)COC(c2ccc(OCCCO)cc2)=N1`, the composite z-score falls from 2.23 to -0.167.

Compared with `O=C1O[C@@H](c2ccccc2)[C@@H](c2ccccc2)N2[C@@H](c3ccc(O)cc3)[C@]3(C(=O)Nc4ccc(C#CC5=CCCCC5)cc43)[C@@H](C(=O)N3CCCCCCC3)[C@H]12`, `COCCOC(=O)N1C(=O)[C@@]2(c3cc(C#CC4(O)CCCCCC4)ccc31)[C@H](c1ccc(OCCO)cc1)N1[C@H](c3ccccc3)[C@H](c3ccccc3)OC(=O)[C@H]1[C@@H]2C(N)=O` is higher in composite z-score: 0.905 for the first, 0.96 for the second.

Going from `CCCCC(=C=CC[C@@H](O)c1cccc(OCCO)c1)C[C@@H](O)COCc1ccccc1` to `CC(C)C(=C=CC[C@@H](O)c1ccccc1OCCO)C[C@@H](O)c1cc(Cl)cc(Cl)c1O`, the composite z-score rises from -0.323 to 1.84.

First: COC(=O)[C@]1(CO)N=C(c2ccc(OCCCO)cc2)O[C@@H]1c1ccccc1CN=[N+]=[N-]
Second: CCOC(=O)C[C@H]1[C@H](OC(=O)c2ccc(-c3ccccc3)cc2)[C@@H](NC(=O)CC(C)C)c2cc(OCCCO)ccc2N1C(=O)Cc1ccc(OC)cc1
The composite z-score of the first is lower: -0.132 for the first, 0.445 for the second.

First: COc1ccc(NN2C(C(O)c3cc(C(F)(F)F)cc(C(F)(F)F)c3)C=CC3C(=O)N(C4CCCCC4)C(=O)C32)cc1 (stereo unspecified)
Second: CC(=O)n1cc(C(O)C2C=CC3C(=O)N(c4ccccc4)C(=O)C3N2Nc2ccccc2F)c2ccccc21 (stereo unspecified)
The composite z-score of the first is higher: 0.301 for the first, 0.25 for the second.

Going from `CCCC=C(CCC)[C@@H](NC(=O)c1ccccc1)c1ccc(C(=O)OC)cc1` to `C=C(COC)/C(=C/C[C@@H](OC(C)=O)c1ccccc1OCCO)c1cc(C(=O)OC)ccc1OC`, the composite z-score falls from 0.78 to 0.377.

Compared with `CO[C@H]1O[C@H](CO)[C@@H](OC(=O)Nc2ccc(C(F)(F)F)cc2)[C@H](OC(=O)Nc2ccccc2-c2ccccc2)[C@@H]1OC(=O)Nc1ccccc1-c1ccccc1`, `CO[C@H]1O[C@H](CO)[C@@H](OC(=O)Nc2ccc(C(F)(F)F)cc2)[C@H](OC(=O)Nc2ccccc2-c2ccccc2)[C@H]1OC(=O)Nc1ccccc1-c1ccccc1` is lower in composite z-score: 1.65 for the first, 1.16 for the second.

Compared with `CCOC(=O)C[C@H]1[C@H](OC(=O)c2cc3ccccc3oc2=O)[C@@H](NC(=O)C2CCCCC2)c2cc(OCCCO)ccc2N1C(=O)Cc1ccc(OC)cc1`, `COc1ccc(C#Cc2ccc3c(c2)[C@]2(C(=O)N3)[C@H](C(=O)Nc3nc4ccccc4s3)[C@H]3C(=O)O[C@H](c4ccccc4)[C@H](c4ccccc4)N3[C@@H]2c2ccc(OCCO)cc2)cc1` is higher in composite z-score: 0.714 for the first, 1.45 for the second.

First: N#Cc1ccc(C(O)C2C=CC3C(=O)NC(=O)C3N2Nc2ccccn2)cc1 (stereo unspecified)
Second: COc1cc2c(cc1O)C(c1ccc(CN3CCCC3)cc1)N(Cc1ccc([N+](=O)[O-])o1)CC2 (stereo unspecified)
The composite z-score of the first is higher: -0.013 for the first, -0.533 for the second.

`CCOC(=O)C1=C(C(=O)OCC)N(S(=O)(=O)CC[Si](C)(C)C)[C@H](c2ccccc2)CC1` gave a composite z-score of 0.0516.
